In PubChem BioAssay AID1345085 (National Center for Advancing Translational Sciences (NCATS), 2018) one finds Potency data, which are given here for 37 compounds.

Inconclusive results are not listed. Active and inactive are the calls of the source. Calls come from the whole dose curve; as a rule, active = well fitted cell-killing curve with a large enough effect; inconclusive = small, poorly fitted or top-dose-only effect, or effect the other way; inactive = no such curve, though single readings can be large or run the other way.
Potency is the fitted concentration of half-maximal effect.

The test system of the experiment is Jar. Put plainly: Confirmatory qHTS for gynecologic anti-cancer compounds from libraries of approved drugs and bioactive compounds. Note: nearly all actives have a fitted effect of over 55% in size. As to conditions: gynecologic cancer cell panel viability, ATPlite luminescence, 48 h; series mostly up to 57.6 µM. The gist of the method:
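ATPlite luminescence read-out of cell viability; IC50 from 11-point 1:3 titrations, 57.5 uM to 0.977 nM, 48 h compound exposure at 37 C, 5% CO2. Cells seeded at 1,000/well 16 h before dosing.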
On the technique in general: In qHTS, concentration-response curves come from the screen itself.
With `CCN1C[C@H](C)n2c(c(O)c3c(=O)n(Cc4ccc(F)c(Cl)c4)nc(C(=O)NC)c32)C1=O`, the Potency result is “inactive”.

Take `CCCCc1nc2cc(/C=C/C(=O)NO)ccc2n1CCN(CC)CC`: the Potency is 1.22 µM (active).

Regarding `Cc1nc(NC(=O)N2CCCC2C(N)=O)sc1-c1ccnc(C(C)(C)C(F)(F)F)c1` (configuration not stated), the Potency is 12.2 µM (active).

Consider `COc1cc2nccc(Oc3ccc(NC(=O)C4(C(=O)Nc5ccc(F)cc5)CC4)cc3)c2cc1OC`, for which the Potency is 27.3 µM (active).

On to `Cc1[nH]c2ccccc2c1CCNCc1ccc(/C=C/C(=O)NO)cc1`, for which the Potency was 0.193 µM (active).

As to `CNC(=O)c1ccccc1Nc1nc(Nc2ccc(N3CCOCC3)cc2OC)ncc1Cl`, the Potency is 19.3 µM (active).

For the compound `OC[C@H]1O[C@@H](n2cnc3c(=S)nc[nH]c32)[C@H](O)[C@@H]1O`, the Potency is 12.2 µM (active).

In the case of `CCc1nc(C(N)=O)c(Nc2ccc(N3CCC(N4CCN(C)CC4)CC3)c(OC)c2)nc1NC1CCOCC1`, the Potency was 13.4 µM (active).

With `COc1cccc2c1C(=O)c1c(O)c3c(c(O)c1C2=O)C[C@@](O)(C(=O)CO)C[C@@H]3O[C@H]1C[C@H](N)[C@H](O[C@@H]2CCCCO2)[C@H](C)O1`, the Potency is 13.7 µM (active).

With `Oc1cn2c(n1)Nc1ccc(Cl)c(Cl)c1C2`, the Potency entry is “inactive”.

Consider `C[C@@H](Oc1cc(-c2cnn(C3CCNCC3)c2)cnc1N)c1c(Cl)ccc(F)c1Cl`, for which the Potency is 15.3 µM (active).

With `CN1CCN(Cc2ccc(NC(=O)Nc3ccc(Oc4cc(NC(=O)C5CC5)ncn4)cc3)cc2C(F)(F)F)CC1`, the Potency is 19.3 µM (active).

With `O=C(CCCCCCC(=O)Nc1ccccc1)NO`, the Potency was 3.85 µM (active).

Turning to `Nc1ccccc1NC(=O)c1ccc(CNC(=O)OCc2cccnc2)cc1`, the Potency was 4.32 µM (active).

In the case of `Cn1cc(-c2[nH]c3cc(NC(=O)[C@H](N)C4CCCCC4)cc4c3c2C=NNC4=O)cn1`, the Potency was 10.9 µM (active).

Consider `Cc1nc(Nc2ncc(C(=O)Nc3c(C)cccc3Cl)s2)cc(N2CCN(CCO)CC2)n1`, for which the Potency was 21.7 µM (active).

Take `CC(C)n1nc(-c2cc3cc(O)ccc3[nH]2)c2c(N)ncnc21`: the Potency is 5.44 µM (active).

As for `CCCCc1oc2ccc(NS(C)(=O)=O)cc2c1C(=O)c1ccc(OCCCN(CCCC)CCCC)cc1`, the Potency was 30.6 µM (active).

Turning to `CN(C)CC/C=C1\c2ccccc2COc2ccccc21`, the Potency entry was “inactive”.

Consider `Cc1cc(C2CCCCC2)n(O)c(=O)c1`, for which the Potency was 8.86 µM (active).

For the compound `Nc1ccccc1NC(=O)c1ccc(CNc2nccc(-c3cccnc3)n2)cc1`, the Potency was 1.93 µM (active).

Consider `COC(=O)c1ccc2c(C(=Nc3ccc(N(C)C(=O)CN4CCN(C)CC4)cc3)c3ccccc3)c(O)[nH]c2c1`, for which the Potency entry is “inactive”.

Consider `CC(C)[C@@H](CS(=O)(=O)C(C)C)N1C(=O)[C@@](C)(CC(=O)O)C[C@H](c2cccc(Cl)c2)[C@H]1c1ccc(Cl)cc1`, for which the Potency is 2.73 µM (active).

Consider `CC(Oc1ccc2[nH]nc(/C=C/c3cnn(CCO)c3)c2c1)c1c(Cl)cncc1Cl` (configuration not stated), for which the Potency result was “inactive”.

In the case of `CCCc1nn(C)c2c(=O)[nH]c(-c3cc(S(=O)(=O)N4CCN(C)CC4)ccc3OCC)nc12`, the Potency entry is “inactive”.

With `CN1C2CCC1CC(OC(=O)[C@H](CO)c1ccccc1)C2` (some centres not stated), the Potency entry is “inactive”.

Consider `CCCCN(CCCC)C(=O)CN1C[C@H](c2ccc3c(c2)OCO3)[C@@H](C(=O)O)[C@@H]1c1ccc(OC)cc1`, for which the Potency result is “inactive”.

Regarding `Cc1nc(N)sc1-c1ccnc(Nc2ccc(N3CCOCC3)cc2)n1`, the Potency was 3.85 µM (active).

On to `CC(C)(C(=O)NCC(F)(F)C(F)(F)F)C(=O)NC1C(=O)Nc2ccccc2-c2ccccc21` (configuration not stated), for which the Potency entry was “inactive”.

Regarding `Cc1cnc(Nc2ccc(F)cc2Cl)nc1-c1c[nH]c(C(=O)NC(CO)c2cccc(Cl)c2)c1` (configuration not stated), the Potency result was “inactive”.

Consider `Cc1cnc(Nc2ccc(OCCN3CCCC3)cc2)nc1Nc1cccc(S(=O)(=O)NC(C)(C)C)c1`, for which the Potency is 17.2 µM (active).

`N=C(N)c1ccc(OCCCCCOc2ccc(C(=N)N)cc2)cc1`: the Potency was 5.44 µM (active).

For `Cc1ccc(C(=O)N(CCCN)C(c2oc3cc(Cl)ccc3c(=O)c2Cc2ccccc2)C(C)C)cc1` (configuration not stated), the Potency is 0.0137 µM (active).

In the case of `CCN(CC)CCCC(C)Nc1c2ccc(Cl)cc2nc2ccc(OC)cc12` (configuration not stated), the Potency entry was “inactive”.

Turning to `Fc1cc(-c2cccc3ncc(-c4cnn(C5CCNCC5)c4)nc23)cc(F)c1CN1CCOCC1`, the Potency was 34.3 µM (active).

Turning to `CS(=O)(=O)c1ccc(-c2cnc(N)c(C(=O)Nc3ccccc3)n2)cc1`, the Potency entry is “inactive”.

Regarding `COC(C(=O)N1Cc2[nH]nc(NC(=O)c3ccc(N4CCN(C)CC4)cc3)c2C1)c1ccccc1` (configuration not stated), the Potency result is “inactive”.
